# Reference: PubChem BioAssay (Tox21)
# Results filed as inconclusive are left out. A call without a number means that no potency is given here. More than one record can exist for a structure, and the calls need not agree. Active and inactive are the calls of the source. Unless noted, calls follow the shape of the full dose curve.
# Tests used:
# [1] = qHTS assay to identify small molecule agonists of the vitamin D receptor (VDR) signaling pathway - cell viability counter screen (AID 743224; active = well fitted curve in the direction sought with a large enough effect in the repeat runs; an effect the other way counts as inactive or inconclusive; also: nearly all actives have a fitted effect of over 50% in size; also: potency is read from the fitted curve at half-maximal effect; as to activity change, negative = cytotoxicity: series mostly up to about 63 µM)
# Outline: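 Here cell health was gauged by luminescent ATP detection (CellTiter-Glo, 30 min RT) in VDR-bla cells that had been incubated with test compounds for 16 h at 37C and 5% CO2.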
# [2] = qHTS assay to identify small molecule antagonists of the vitamin D receptor (VDR) signaling pathway - cell viability counter screen (AID 743225; active = well fitted curve in the direction sought with a large enough effect in the repeat runs; an effect the other way counts as inactive or inconclusive; also: nearly all actives have a fitted effect of over 50% in size; also: potency is read from the fitted curve at half-maximal effect)
# Outline: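 Luminescent cell viability (CellTiter-Glo) in VDR-bla HEK 293T cells after 16 h compound exposure at 37C in the presence of 3 nM final 1-alpha,25-dihydroxy vitamin D3.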
# [3] = qHTS assay to identify small molecule agonists of the NFkB signaling pathway (AID 1159509; active = well fitted curve in the direction sought with a large enough effect in the signal ratio in the repeat runs, not every such curve was filed as active; the % refers to the signal ratio; also: series mostly up to about 61 µM)
# Outline: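 ME-180 NFkB-bla, 2,000 cells/well, overnight plating; cpd pinned in DMSO, 5 h 37 C; B/G FRET substrate 1.5 h RT; ex 405, em 460/530 nm.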
# [4] = qHTS assay to identify small molecule agonists of the NFkB signaling pathway - cell viability counter screen (AID 1159515); also: series mostly up to about 61 µM; nearly all actives have a fitted effect of over 55% in size
# Outline: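 5 hr compound treatment of NFkB-bla ME-180 cells (2,000/well, seeded overnight beforehand), followed by reporter substrate for 1.5 hr. CellTiter-Glo added afterward; luminescence after 30 min RT.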
# [5] = qHTS assay to identify small molecule agonists of the endoplasmic reticulum stress response signaling pathway (AID 1159516; active = well fitted activation curve with a large enough effect in the signal ratio in the repeat runs, not every such curve was filed as active; the % refers to the signal ratio)
# Outline: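 Reporter HeLa cells (ESRE-beta-lactamase) underwent 5 hr compound incubation at 37 C and 5% CO2 in quantitative HTS format. Detection followed 2 hr of FRET substrate loading at room temperature.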
# [6] = qHTS assay to identify small molecule agonists of the endoplasmic reticulum stress response signaling pathway - cell viability counter screen (AID 1159517);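 also: HeLa cells carrying an ER stress response element beta-lactamase reporter; series mostly up to about 61 µM; nearly all actives have a fitted effect of over 50% in size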
# Outline: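 ESRE-bla HeLa cells, 1,500 per well, seeded overnight then treated with compounds for 5 hr at 37 C. After the beta-lactamase read, viability in the same wells is measured by CellTiter-Glo luminescence after 30 min at room temperature.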
# [7] = qHTS assay to identify small molecule antagonists of the retinoid-related orphan receptor gamma (ROR-gamma) signaling pathway - cell viability counter screen (AID 1159520; active = well fitted curve in the direction sought with a large enough effect in the repeat runs; an effect the other way counts as inactive or inconclusive; also: nearly all actives have a fitted effect of over 50% in size)
# Outline: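 Tet-on ROR gamma CHO cells were given compounds for 2 hr, then doxycycline hyclate at 1 uM final, and incubated 16 hr at 37 C. Viability was measured as ATP content by CellTiter-Glo luminescence.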
# [8] = molecular target: Nuclear receptor ROR-gamma (Homo sapiens) (UniProt P51449); test: qHTS assay to identify small molecule antagonists of the retinoid-related orphan receptor gamma (ROR-gamma) signaling pathway (AID 1159521; active = well fitted curve in the direction sought with a large enough effect in the repeat runs; an effect the other way counts as inactive or inconclusive; also: nearly all actives have a fitted effect of over 50% in size; also: potency is read from the fitted curve at half-maximal effect;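 as to activity change, negative = inhibition: CHO cells with doxycycline inducible ROR-gamma driving an RORE luciferase reporter; top concentration of the series differs between compounds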)
# Outline: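 CHO cells expressing RORγ under a TET-on promoter, luciferase under RORE control. Dox 1 uM final, 16 h; compounds added 2 h prior. Luminescence decrease measured.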
# [9] = qHTS assay to identify small molecule agonists of the AP-1 signaling pathway - cell viability counter screen (AID 1159525); also: nearly all actives have a fitted effect of over 55% in size; also: potency is read from the fitted curve at half-maximal effect
# Outline: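 AP-1-bla ME-180 cells in Opti-MEM with 0.5% dialyzed FBS, compound exposure 5 h at 37 C in 15-point titration. Viability read in the same wells as ATP content by CellTiter-Glo luminescence, normalised to tetra-n-octylammonium bromide and DMSO controls.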
# [10] = qHTS assay to identify small molecule agonists of the AP-1 signaling pathway (AID 1159526)
smiles,measurement,setting,value
C[C@H]1C[C@@H](O)CC(C)(C)C1,Potency,[1],inactive
same,Potency,[2],inactive
same,outcome,[3],inactive
same,outcome,[4],inactive
same,outcome,[5],inactive
same,outcome,[6],inactive
same,outcome,[7],inactive
same,Potency,[8],inactive
same,Potency,[9],inactive
same,outcome,[10],inactive
CCC(C)C1CCCCC1=O (configuration not stated),Potency,[1],inactive
same,Potency,[2],inactive
same,outcome,[3],inactive
same,outcome,[4],inactive
same,outcome,[5],inactive
same,outcome,[6],inactive
same,outcome,[7],inactive
same,Potency,[8],inactive
same,Potency,[9],inactive
same,outcome,[10],inactive
O=C(CCCN1CCN(c2ccccn2)CC1)c1ccc(F)cc1,Potency,[1],inactive
same,Potency,[2],inactive
same,outcome,[3],inactive
same,outcome,[4],inactive
same,outcome,[5],inactive
same,outcome,[6],inactive
same,outcome,[7],inactive
same,Potency,[8],inactive
same,Potency,[9],inactive
same,outcome,[10],inactive
OC[C@]1(O)OC[C@@H](O)[C@H](O)[C@@H]1O,Potency,[1],inactive
same,Potency,[2],inactive
same,outcome,[3],inactive
same,outcome,[4],inactive
same,outcome,[5],inactive
same,outcome,[6],inactive
same,outcome,[7],inactive
same,Potency,[8],inactive
same,Potency,[9],inactive
same,outcome,[10],inactive
Cc1sccc1Br,Potency,[1],inactive
same,Potency,[2],inactive
same,outcome,[3],inactive
same,outcome,[4],inactive
same,outcome,[5],inactive
same,outcome,[6],inactive
same,outcome,[7],inactive
same,Potency,[8],inactive
same,Potency,[9],inactive
same,outcome,[10],inactive
CC/C=C\CC/C=C/C(OCC)OCC,Potency,[1],inactive
same,Potency,[2],inactive
same,outcome,[3],inactive
same,outcome,[4],inactive
same,outcome,[5],inactive
same,outcome,[6],inactive
same,outcome,[7],inactive
same,Potency,[8],inactive
same,Potency,[9],inactive
same,outcome,[10],inactive
CN(C)CCCN1c2ccccc2CCc2ccc(Cl)cc21,Potency,[1],43.6 µM (active)
same,Potency,[2],38.9 µM (active)
same,outcome,[3],inactive
same,outcome,[4],inactive
same,outcome,[5],inactive
same,outcome,[6],inactive
same,outcome,[7],inactive
same,Potency,[8],19.3 µM (active)
same,Potency,[9],inactive
O=C(O)CCCc1ccccc1,Potency,[1],inactive
same,Potency,[2],inactive
same,outcome,[3],inactive
same,outcome,[4],inactive
same,outcome,[5],inactive
same,outcome,[6],inactive
same,outcome,[7],inactive
same,Potency,[8],inactive
same,Potency,[9],inactive
same,outcome,[10],inactive
CO/N=C(/C(=O)N[C@@H]1C(=O)N2C(C(=O)OCOC(=O)C(C)(C)C)=C(C)CS[C@H]12)c1csc(N)n1,Potency,[2],inactive
same,outcome,[3],inactive
same,outcome,[4],inactive
same,outcome,[5],inactive
same,outcome,[6],inactive
same,outcome,[7],inactive
same,Potency,[8],inactive
same,Potency,[9],inactive
same,outcome,[10],inactive
O=C(O)CNC(=O)c1ccc([N+](=O)[O-])cc1,Potency,[2],inactive
same,outcome,[3],inactive
same,outcome,[4],inactive
same,outcome,[5],inactive
same,outcome,[6],inactive
same,outcome,[7],inactive
same,Potency,[8],inactive
same,Potency,[9],inactive
same,outcome,[10],inactive
OC(CCN1CCCCC1)(c1ccccc1)C1CC2C=CC1C2 (configuration not stated),Potency,[2],inactive
same,outcome,[3],inactive
same,outcome,[4],inactive
same,outcome,[5],inactive
same,outcome,[6],inactive
same,outcome,[7],inactive
same,Potency,[8],inactive
same,Potency,[9],inactive
same,outcome,[10],inactive
COC(=O)C1=C(C)NC(C)=C(C(=O)OC)C1c1ccccc1[N+](=O)[O-],Potency,[1],39 µM (active) and inactive
same,Potency,[2],inactive
same,outcome,[3],inactive
same,outcome,[4],inactive
same,outcome,[5],inactive
same,outcome,[6],inactive
same,outcome,[7],inactive
same,Potency,[9],49 µM (active) and inactive
same,outcome,[10],inactive
CC/C=C\CCOC(C)=O,Potency,[1],inactive
same,Potency,[2],inactive
same,outcome,[3],inactive
same,outcome,[4],inactive
same,outcome,[5],inactive
same,outcome,[6],inactive
same,outcome,[7],inactive
same,Potency,[8],inactive
same,Potency,[9],inactive
same,outcome,[10],inactive
CC(C)NCCCC1(C(N)=O)c2ccccc2-c2ccccc21,Potency,[1],inactive
same,Potency,[2],inactive
same,outcome,[3],inactive
same,outcome,[4],inactive
same,outcome,[5],inactive
same,outcome,[6],inactive
same,outcome,[7],inactive
same,Potency,[8],inactive
same,Potency,[9],inactive
same,outcome,[10],inactive
C1CN(CCOCCN2CCOCC2)CCO1,Potency,[1],inactive
same,Potency,[2],inactive
same,outcome,[3],inactive
same,outcome,[4],inactive
same,outcome,[5],inactive
same,outcome,[6],inactive
same,outcome,[7],inactive
same,Potency,[8],inactive
same,Potency,[9],inactive
same,outcome,[10],inactive
C1OCOCO1,Potency,[1],inactive
same,Potency,[2],inactive
same,outcome,[3],inactive
same,outcome,[4],inactive
same,outcome,[5],inactive
same,outcome,[6],inactive
same,outcome,[7],inactive
same,Potency,[8],inactive
same,Potency,[9],inactive
same,outcome,[10],inactive
CC(C[N+](C)(C)C)OC(N)=O (configuration not stated),Potency,[1],inactive
same,Potency,[2],inactive
same,outcome,[3],inactive
same,outcome,[4],inactive
same,outcome,[5],inactive
same,outcome,[6],inactive
same,outcome,[7],inactive
same,Potency,[8],inactive
same,Potency,[9],inactive
same,outcome,[10],inactive
CC(=O)OCC(=O)[C@@]1(O)CCC2C3CCC4=CC(=O)CC[C@]4(C)C3[C@@H](O)C[C@@]21C (some centres not stated),Potency,[1],inactive
same,Potency,[2],inactive
same,outcome,[3],inactive
same,outcome,[4],inactive
same,outcome,[5],inactive
same,outcome,[6],inactive
same,outcome,[7],inactive
same,Potency,[8],inactive
same,Potency,[9],inactive
same,outcome,[10],inactive
CN1CCCC1,Potency,[1],inactive
same,Potency,[2],inactive
same,outcome,[3],inactive
same,outcome,[4],inactive
same,outcome,[5],inactive
same,outcome,[6],inactive
same,outcome,[7],inactive
same,Potency,[8],inactive
same,Potency,[9],inactive
same,outcome,[10],inactive
C[C@](N)(Cc1ccc(O)cc1)C(=O)O,"activity change, negative = cytotoxicity",[1],-0.278% [at 5.95 µM] (inactive)
same,"viability change, negative = cytotoxic",[2],4.51% [at 6.95 µM] (inactive)
same,activation,[3],0.267% [at 6.95 µM] (inactive)
same,"activity, negative = cytotoxic",[4],2.4% [at 6.95 µM] (inactive)
same,activation,[5],0.0819% [at 6.95 µM] (inactive)
same,"activity change, negative = cytotoxicity",[6],-6.6% [at 6.95 µM] (inactive)
same,"activity, negative = cytotoxicity",[7],1.71% [at 8.39 µM] (inactive)
same,"activity change, negative = inhibition",[8],10.5% [at 8.39 µM] (inactive)
same,"viability change, negative = cytotoxic",[9],6.35% [at 6.97 µM] (inactive)
same,activation,[10],-6.83% [at 6.97 µM] (inactive)
CCOC(=O)[C@H](CCc1ccccc1)N[C@@H](C)C(=O)N1[C@H](C(=O)O)C[C@@H]2CCC[C@@H]21,Potency,[2],inactive
same,outcome,[3],inactive
same,outcome,[4],inactive
same,outcome,[5],inactive
same,outcome,[6],inactive
same,outcome,[7],inactive
same,Potency,[8],inactive
same,Potency,[9],inactive
same,outcome,[10],inactive
ClC(Cl)(Br)Br,Potency,[1],inactive
same,Potency,[2],inactive
same,outcome,[3],inactive
same,outcome,[4],inactive
same,outcome,[5],inactive
same,outcome,[6],inactive
same,outcome,[7],inactive
same,Potency,[8],inactive
same,Potency,[9],inactive
same,outcome,[10],inactive
C=CCCCCCCCCC=O,Potency,[1],inactive
same,outcome,[3],inactive
same,outcome,[4],inactive
same,outcome,[5],inactive
same,outcome,[6],inactive
same,Potency,[8],inactive
same,Potency,[9],inactive
same,outcome,[10],inactive
CC(=O)N(CC(O)CO)c1c(I)c(C(=O)NCCO)c(I)c(C(=O)NCC(O)CO)c1I (configuration not stated),Potency,[1],inactive
same,Potency,[2],inactive
same,outcome,[3],inactive
same,outcome,[4],inactive
same,outcome,[5],inactive
same,outcome,[6],inactive
same,outcome,[7],inactive
same,Potency,[8],inactive
same,Potency,[9],inactive
same,outcome,[10],inactive
